High-throughput results deposited in PubChem BioAssay by several laboratories.
LANA DNA inh: blocks KSHV LANA C-terminal domain binding to DNA; MBP-C-LANA/FAM-LBS DNA binding, fluorescence polarization; 340,000 compounds, 0.078% hits; inhibition, % at 9 µM;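 active = highest replicate inhibition at or above 60% at 9 µM, even if other replicates fall short; inactive = all replicates below 60% inhibition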;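 also: 0% = neutral control wells and 100% = 4 µM acridine orange control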
RTF Ca sens inh: cardiac RTF calcium desensitization | AID 493244 | IANBD-labeled cardiac RTF, Ca2+ fluorescence | 340,000 compounds, 0.12% hits | inhibition, % at 7.15 µM;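 active = inhibition above the mean inhibition of all tested compounds plus 3 SD, cut at about 17% in these data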;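 also: assay run at fixed EC70 calcium of 1.6 mM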
Keap1 Nrf2 FP: Keap1-Nrf2 (human) interaction inhibition; inhibition, % at 9.4 µM; Keap1 Kelch-Nrf2 peptide fluorescence polarization, 1536-well; 340,000 compounds, 0.15% hits; Q14145; in the data active = inhibition above about 12%; inconclusive = no clear call, values can overlap the other calls; inactive = below about 7.3%;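 also: human Keap1 Kelch domain with fluorescein labeled Nrf2 9mer peptide probe; 0% = neutral control wells and 100% = peptide positive control; higher means more block of Keap1 binding to Nrf2 peptide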
E coli Lon inh: inhibits E. coli Lon protease; P0A9M0; purified E. coli Lon protease, fluorescence polarization; inhibition, % at 7.94 µM; 360,000 compounds, 0.42% hits; AID 602123; in the data active = inhibition above about 13%, passing the limit was not always enough;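 also: 0% = enzyme with probe and DMSO and 100% = no enzyme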
Target sequence (P0A9M0 whole entry, looked up): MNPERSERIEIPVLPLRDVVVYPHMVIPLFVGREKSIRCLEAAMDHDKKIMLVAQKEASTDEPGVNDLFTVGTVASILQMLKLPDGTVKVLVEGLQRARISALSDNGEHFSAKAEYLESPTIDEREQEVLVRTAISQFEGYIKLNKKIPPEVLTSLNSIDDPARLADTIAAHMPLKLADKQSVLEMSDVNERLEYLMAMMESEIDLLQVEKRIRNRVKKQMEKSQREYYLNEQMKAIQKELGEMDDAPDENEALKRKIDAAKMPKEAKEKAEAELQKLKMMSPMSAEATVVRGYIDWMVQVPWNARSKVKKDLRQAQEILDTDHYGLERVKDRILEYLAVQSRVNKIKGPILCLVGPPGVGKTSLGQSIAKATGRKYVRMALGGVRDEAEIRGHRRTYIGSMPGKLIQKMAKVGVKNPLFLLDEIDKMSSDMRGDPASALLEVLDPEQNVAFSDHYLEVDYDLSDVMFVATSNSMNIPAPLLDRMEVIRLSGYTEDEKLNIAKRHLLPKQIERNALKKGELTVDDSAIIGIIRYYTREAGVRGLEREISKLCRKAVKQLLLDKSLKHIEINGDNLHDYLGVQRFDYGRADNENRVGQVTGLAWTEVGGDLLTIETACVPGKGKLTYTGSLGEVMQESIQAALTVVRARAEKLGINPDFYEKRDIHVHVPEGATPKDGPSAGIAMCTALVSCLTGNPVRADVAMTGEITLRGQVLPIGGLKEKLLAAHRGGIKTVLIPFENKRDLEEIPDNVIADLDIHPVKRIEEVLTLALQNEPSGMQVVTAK
cardiac RTF act: cardiac RTF calcium sensitization; P19429+P45379; IANBD-labeled TnC RTF fluorescence at EC20 calcium; 0% EC20 calcium, 100% full calcium; activation, % at 7.2 µM; 340,000 compounds, 0.24% hits;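 active = activation above the mean over all tested compounds plus 3 SD, cut at about 30% in these data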;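 also: rise in fluorescence read as greater calcium sensitivity of cardiac thin filaments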
EBV gp42 inh: blocks Epstein-Barr virus glycoprotein 42 binding; Q1HVG2; 220,000 compounds, 0.42% hits; inhibition, % (tested at 21.74 µM); AID 1085; Fluorescence polarization binding assay, mP read-out; in the data active = inhibition above about 50%
Active calls of the source: *; i = inactive; u = inconclusive; x = no result shown; + = active, no number. This is a sample that favours compounds with a hit; in the whole collection about 0.98% have one here.

SMILES	LANA DNA inh	RTF Ca sens inh	Keap1 Nrf2 FP	E coli Lon inh	cardiac RTF act	EBV gp42 inh
CCCN1C(=O)/C(=C\C=C2/C=CN(CC)c3ccccc32)SC1=S	2	2	-4	5	7	-13
CCc1nc2c(OCc3ccc(F)cc3)cccn2c1N(C)C(=O)C(C)C	x	x	x	1	x	x
O=C(COc1ccc(Cl)cc1)NCc1ccccc1	1	-10	0	-1	152*	x
CCOC(=O)c1cc(-c2ccc(/C=C3/C(=O)NC(=O)C(C#N)=C3C)o2)ccc1Cl	25	-5	-2	-23	5	106*
O=C1CSC(=S)N1/N=C/c1cc(Br)c(O)c(Br)c1	-22	-120	-263	i	56*	x
Cc1cc(NS(=O)(=O)c2ccc(NC(=O)c3cc4cc(Br)ccc4oc3=O)cc2)no1	0	-9	-4	6	-1	101*
O/C(=C\c1nc2ccccc2[nH]1)c1cccs1	1	-18	-5	12	17	x
COc1ccccc1CN(C)C(=O)COC(=O)c1c(C)noc1C	6	3	-3	-6	-2	x
Nc1c(S(=O)(=O)c2ccccc2)c2nc3ccccc3nc2n1Cc1ccco1	8	-40	-7	-54	22	62*
Oc1ccc(C2C=C(c3ccc(F)cc3)Nc3ncnn32)cc1 (configuration not stated)	1	-19	-5	14	5	17
N#Cc1cc(C(=O)c2cc(F)ccc2O)cn(-c2nccs2)c1=O	9	-75	-66	-261	54*	21
COc1ccc2nc(N3CCCC3)c(C#N)cc2c1	9	-7	0	0	-5	127*
Cc1ccc(C(=O)COC(=O)C2CCC2)cc1	-1	-5	1	-11	63*	x
O=[N+]([O-])c1ccc(N2N=C(c3ccccc3)CC2c2ccccc2O)cc1 (configuration not stated)	-1	-53	-8	-222	47*	x
Cc1ccc(N2C(=O)[C@@H]3[C@H](C2=O)C2CCCN2[C@@H]3C(=O)c2ccccc2)cc1 (some centres not stated)	10	-23	-2	22	31*	42
CCCCN1C(=O)/C(=C/C=C2\N(C)c3ccccc3C2(C)C)SC1=S	x	x	x	x	x	+
CCNC(=S)N/N=C/c1sc(N2CCCCC2)nc1-c1cccs1	7	-19	-2	-24	33*	2
CC(=O)c1ccc(Nc2c3c(nc4ccccc24)CCCC3)cc1	2	4	2	2	-5	86*
COc1ccc(CN2C(=O)C(CC(=O)NCCc3ccccn3)CC(C(=O)N3CCOCC3)=C2C)cc1 (configuration not stated)	x	x	x	0	x	x
O=C(Nc1nnc([C@@H]2C[C@H](O)[C@@H](CO)O2)s1)Nc1cccc2c1CCCC2	x	x	x	-21	x	x
CCCc1nn(C)c(C(=O)Nc2cccc(C)c2)c1Cl	1	0	-2	24	-1	-6
N=c1c(S(=O)(=O)c2ccc(Cl)cc2)cc2c(=O)n3ccccc3nc2n1C1CCCCC1	11	2	25*	-7	-2	x
CCOc1ccccc1C(=O)NCCCCNC(=O)c1ccccc1OCC	0	-6	-4	-1	-4	x
O=C(N/N=C/c1ccc([N+](=O)[O-])o1)c1cc2c(ccc3ccccc32)o1	0	-5	1	3	-2	60*
O=C(CC(O)(c1ccccc1)c1ccccc1)Nc1ccccn1	-1	-9	-1	-8	7	x
SMILES	LANA DNA inh	RTF Ca sens inh	Keap1 Nrf2 FP	E coli Lon inh	cardiac RTF act	EBV gp42 inh
CCN1CCN(C(=O)CN(CC)S(=O)(=O)c2ccc(F)cc2)CC1	1	-4	-3	-2	-3	x
COCCN(C(=O)CN1CCCc2ccccc21)c1c(N)n(Cc2ccccc2)c(=O)[nH]c1=O	24	-100	-4	-18	61*	-33
CCOC(=O)c1c(-c2ccccc2)c[nH]c1C	x	-4	-6	0	2	x
Cc1ccc(/C=C2\SC(=S)N(C3CCS(=O)(=O)C3)C2=O)o1 (configuration not stated)	2	0	-1	2	-1	-39
COc1cc(/C=C2/SC(=S)N(Cc3ccccc3)C2=O)cc(Cl)c1O	-19	-108	-6	-108	71*	x
CCOC(=O)N1CCN(C(=O)c2ccccc2Oc2ccccc2)CC1	-2	-5	-2	-2	-4	130*
CCOc1cc(C=C2C(=O)c3ccccc3C2=O)ccc1OCC(=O)Nc1ccc(C)cc1	0	0	-1	12	-2	88*
CC(CNC(=O)c1ccccc1Cl)NC(=O)c1ccccc1Cl (configuration not stated)	x	x	x	9	x	x
CCN1C(=O)S/C(=C\c2ccc(N3CCOCC3)cc2C)C1=O	1	-13	-9	-13	8	-76
CCOC(=O)Cc1cc(=O)n(-c2nc3ccccc3s2)[nH]1	4	0	0	0	-1	-15
Cc1cc(OCC(=O)N(Cc2ccco2)c2c(N)n(Cc3ccccc3)c(=O)[nH]c2=O)ccc1Cl	-2	-5	-9	-9	2	x
Cc1noc(NS(=O)(=O)c2ccc(NC(=O)COc3ccccc3)cc2)c1C	1	-5	-5	-4	6	-13
CN(C)c1ccc(/C=N/N(CCO)C2=NS(=O)(=O)c3ccccc32)cc1	24	-308	-34	17	316*	x
CN(C)c1ccc(NC(=O)CSc2nc3c(c(=O)[nH]2)CCCC3)cc1	1	-11	-2	-9	3	-9
CN1CCS/C1=C/C=C1/SC(=S)N(Cc2ccccc2)C1=O	-2	-119	-22	i	96*	-213
CCN(CC)c1ccc(/C=C2\C(=N)N3N=C(CC(=O)N4CCOCC4)SC3=NC2=O)cc1	9	-25	-40	i	38*	x
COC(=O)c1cc2n3ccccc3c(C)c(-c3ccccc3)c-2c1C(=O)OC	8	-16	-2	38	13	103*
CC(C)(C)c1cc[n+](-c2[nH]c(=O)sc2/C=N/N=C(\[O-])c2cccnc2)cc1	3	1	2	3	-4	x
CC1=C(C#N)C(=O)N(C2CCS(=O)(=O)C2)C(=O)/C1=C\c1ccc(C)o1 (configuration not stated)	x	x	x	x	x	118*
Cc1c(Cl)cnc(NC(=O)COC(=O)c2ccncc2)c1Cl	2	-4	-2	8	-3	x
O=C(Cc1ccccc1Cl)NCCCn1ccnc1	-4	-8	-2	0	1	-3
OCCNc1nc(Nc2ccccc2)nc2ccccc12	-2	-1	3	-1	-6	1
CCCCC1=CC2=C(c3ccco3)C(=O)C(C)(OC(=O)c3ccc(OC)cc3)C(=O)C2=CN1Cc1ccccc1 (configuration not stated)	2	-30	3	-17	4	52*
Cc1c(CN2CCCC(C)C2)c(O)n(CCO)c(=O)c1C#N (configuration not stated)	0	4	-3	3	35*	-3
N#C/C(=C/c1ccc(N2CCOCC2)o1)c1nc2ccccc2[nH]1	-26	-195	-116	i	244*	-275
